Among all 5,500 compounds or so, about 2,000 (36%) were called active. Roughly 18% stayed inconclusive and do not appear here. Rule as the data show it: active = normalized growth mostly below about 0.91 (no sharp cut-off); inconclusive = no clear call, values can overlap the other calls; inactive = mostly above about 0.92. Some of the results follow.
Assay: chemical genetic growth profiling, strain panel (AID 1159580);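 also: tested at 20 µM; growth read once vehicle control cultures reached saturation at 30 °C; 1 = growth at the plate median or of vehicle wells; lower values mean less growth of the strain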
Conditions: growth OD

Measured: normalized growth

COc1c2c(cc3c1OCO3)CC[N+](C)=C2
inactive: S. cerevisiae deletion strains, locus YJL187C, strain SWE1 (second series), stronger effect = lower value 1.04 | S. cerevisiae deletion strains, locus YJL187C, strain SWE1, stronger effect = lower value 1.02 | S. cerevisiae deletion strains, locus YJR043C, strain POL32, stronger effect = lower value 0.99 | S. cerevisiae deletion strains, locus YJR066W, strain TOR1, stronger effect = lower value 0.886 | S. cerevisiae deletion strains, locus YKL009W, strain mrt4, stronger effect = lower value 1.04 | S. cerevisiae deletion strains, locus YKL068W, stronger effect = lower value 0.996 | S. cerevisiae deletion strains, locus YKL085W, strain MDH1 (second series), stronger effect = lower value 1.01 | S. cerevisiae deletion strains, locus YKL085W, strain MDH1, stronger effect = lower value 1.01 | S. cerevisiae deletion strains, locus YKL160W, strain elf1, stronger effect = lower value 0.977 | S. cerevisiae deletion strains, locus YKL190W, strain CNB1, stronger effect = lower value 1 | S. cerevisiae deletion strains, locus YKR001C, strain vps1, stronger effect = lower value 1.02 | S. cerevisiae deletion strains, locus YKR026C, strain gcn3, stronger effect = lower value 0.993 | S. cerevisiae deletion strains, locus YKR091W, strain srl3, stronger effect = lower value 0.99 | S. cerevisiae deletion strains, locus YLL001W, strain dnm1, stronger effect = lower value 1 | S. cerevisiae deletion strains, locus YLL026W, stronger effect = lower value 1 | S. cerevisiae deletion strains, locus YLL041C, strain sdh2, stronger effect = lower value 0.984 | S. cerevisiae deletion strains, locus YLR027C, strain aat2, stronger effect = lower value 1.01 | S. cerevisiae deletion strains, locus YLR039C, strain RIC1, stronger effect = lower value 1.1 | S. cerevisiae deletion strains, locus YLR058C, strain SHM2, stronger effect = lower value 1.02 | S. cerevisiae deletion strains, locus YLR102C, strain apc9, stronger effect = lower value 1 | S. cerevisiae deletion strains, locus YLR113W, strain HOG1, stronger effect = lower value 0.978 | S. cerevisiae deletion strains, locus YLR221C, strain rsa3, stronger effect = lower value 1.04 | S. cerevisiae deletion strains, locus YLR258W, strain gsy2, stronger effect = lower value 1.02 | S. cerevisiae deletion strains, locus YLR262C, strain YPT6 (second series), stronger effect = lower value 0.995 | S. cerevisiae deletion strains, locus YLR262C, strain YPT6, stronger effect = lower value 1.12 | S. cerevisiae deletion strains, locus YLR268W, strain sec22, stronger effect = lower value 0.999 | S. cerevisiae deletion strains, locus YLR320W, strain mms22, stronger effect = lower value 1.06 | S. cerevisiae deletion strains, locus YLR342W, strain FKS1, stronger effect = lower value 1.01 | S. cerevisiae deletion strains, locus YLR357W, strain rsc2, stronger effect = lower value 0.968 | S. cerevisiae deletion strains, locus YLR370C, strain arc18, stronger effect = lower value 1 | S. cerevisiae deletion strains, locus YLR371W, strain rom2, stronger effect = lower value 1.01 | S. cerevisiae deletion strains, locus YLR384C, strain iki3, stronger effect = lower value 0.999 | S. cerevisiae deletion strains, locus YLR418C, strain cdc73, stronger effect = lower value 1.03 | S. cerevisiae deletion strains, locus YML016C, strain PPZ1, stronger effect = lower value 1.01 | S. cerevisiae deletion strains, locus YML032C, strain rad52, stronger effect = lower value 0.999 | S. cerevisiae deletion strains, locus YML120C, strain ndi1, stronger effect = lower value 0.977 | S. cerevisiae deletion strains, locus YML124C, strain tub3, stronger effect = lower value 1.01 | S. cerevisiae deletion strains, locus YMR058W, strain fet3, stronger effect = lower value 1 | S. cerevisiae deletion strains, locus YMR078C, strain ctf18, stronger effect = lower value 1 | S. cerevisiae deletion strains, locus YMR125W, strain sto1, stronger effect = lower value 0.923 | S. cerevisiae deletion strains, locus YMR129W, stronger effect = lower value 0.996 | S. cerevisiae deletion strains, locus YMR205C, strain PFK2, stronger effect = lower value 0.975 | S. cerevisiae deletion strains, locus YMR223W, strain ubp8, stronger effect = lower value 1.02 | S. cerevisiae deletion strains, locus YMR231W, strain pep5, stronger effect = lower value 1.01 | S. cerevisiae deletion strains, locus YMR307W, strain GAS1, stronger effect = lower value 1.03 | S. cerevisiae deletion strains, locus YNL067W, strain RPL9B, stronger effect = lower value 1.03 | S. cerevisiae deletion strains, locus YNL071W, strain lat1, stronger effect = lower value 0.998 | S. cerevisiae deletion strains, locus YNL183C, strain NPR1, stronger effect = lower value 0.923 | S. cerevisiae deletion strains, locus YNL209W, strain ssb2, stronger effect = lower value 0.992 | S. cerevisiae deletion strains, locus YNL233W, strain BNI4, stronger effect = lower value 1.01 | S. cerevisiae deletion strains, locus YNL248C, strain rpa49, stronger effect = lower value 0.924 | S. cerevisiae deletion strains, locus YNL250W, strain rad50, stronger effect = lower value 1.03 | S. cerevisiae deletion strains, locus YNL271C, strain bni1, stronger effect = lower value 1.03 | S. cerevisiae deletion strains, locus YNL298W, strain CLA4, stronger effect = lower value 0.992 | S. cerevisiae deletion strains, locus YNL307C, strain MCK1, stronger effect = lower value 1.01 | S. cerevisiae deletion strains, locus YNL322C, strain KRE1 (second series), stronger effect = lower value 0.997 | S. cerevisiae deletion strains, locus YNR049C, strain mso1, stronger effect = lower value 0.979 | S. cerevisiae deletion strains, locus YNR052C, strain pop2, stronger effect = lower value 1.01 | S. cerevisiae deletion strains, locus YOL012C, strain htz1 0.651 | S. cerevisiae deletion strains, locus YOL147C, strain pex11, stronger effect = lower value 1 | S. cerevisiae deletion strains, locus YOR001W, strain rrp6, stronger effect = lower value 1.03 | S. cerevisiae deletion strains, locus YOR061W, strain CKA2, stronger effect = lower value 1.01 | S. cerevisiae deletion strains, locus YOR069W, strain VPS5, stronger effect = lower value 1 | S. cerevisiae deletion strains, locus YOR070C, strain gyp1, stronger effect = lower value 1.02 | S. cerevisiae deletion strains, locus YOR080W, strain dia2, stronger effect = lower value 1.02 | S. cerevisiae deletion strains, locus YOR083W, strain WHI5, stronger effect = lower value 0.97 | S. cerevisiae deletion strains, locus YOR106W, strain vam3, stronger effect = lower value 0.937 | S. cerevisiae deletion strains, locus YOR136W, strain idh2, stronger effect = lower value 1.03 | S. cerevisiae deletion strains, locus YOR144C, strain elg1, stronger effect = lower value 1 | S. cerevisiae deletion strains, locus YOR184W, strain ser1, stronger effect = lower value 0.996 | S. cerevisiae deletion strains, locus YOR231W, strain MKK1, stronger effect = lower value 0.994 | S. cerevisiae deletion strains, locus YOR265W, strain rbl2, stronger effect = lower value 0.996 | S. cerevisiae deletion strains, locus YOR270C, strain vph1, stronger effect = lower value 0.991 | S. cerevisiae deletion strains, locus YOR290C, strain snf2, stronger effect = lower value 0.919 | S. cerevisiae deletion strains, locus YOR316C, strain cot1, stronger effect = lower value 1.01 | S. cerevisiae deletion strains, locus YPL051W, strain arl3, stronger effect = lower value 1.03 | S. cerevisiae deletion strains, locus YPL078C, strain atp4, stronger effect = lower value 0.952 | S. cerevisiae deletion strains, locus YPL106C, strain sse1, stronger effect = lower value 0.972 | S. cerevisiae deletion strains, locus YPL240C, strain hsp82, stronger effect = lower value 1.01 | S. cerevisiae deletion strains, locus YPL256C, strain CLN2, stronger effect = lower value 0.975 | S. cerevisiae deletion strains, locus YPR119W, strain clb2, stronger effect = lower value 1.01 | S. cerevisiae deletion strains, locus YPR141C, strain kar3, stronger effect = lower value 1.01 | S. cerevisiae deletion strains, locus YPR163C, strain tif3, stronger effect = lower value 1.02 | S. cerevisiae deletion strains, locus YPR167C, strain met16, stronger effect = lower value 1.01 | S. cerevisiae deletion strains, strain wtn01, stronger effect = lower value 1 | S. cerevisiae strains, strain wild type, stronger effect = lower value 1

Reference: PubChem BioAssay AID1159580 (chemical genetic matrix, 2015)
